From PubChem BioAssay
BCLXL inh: inhibitors of human Bcl-xL, primary screen, biochemical, fluorescence polarization, HTS; GST-Bcl-xL / FITC-Bim BH3 peptide fluorescence polarization; inhibition, % at 10.9 µM; 320,000 tested, 0.7% active;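 active = inhibition above the mean of all tested compounds plus 3 SD, cutoff set per campaign, cut at about 30% in these data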;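 note: 0% = DMSO wells and 100% = unlabeled Bim-BH3 peptide competitor; inhibitors lower millipolarization by displacing the labeled peptide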
MEX-5 binding: MEX-5 zinc finger RNA-binding disruptors – biochemical, C. elegans, fluorescence polarization, MLPCN library, primary screen; AID 1832, 2009; 300,000 tested, 0.38% active; activity score (negative = inhibition of binding), % at 10 µM; Zinc finger protein mex-5 (Caenorhabditis elegans), Q9XUB2; MEX-5/FITC-TCR2 RNA binding; active compounds read low;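 active = inhibition past about -25% in most replicates, and total fluorescence under double the plate's negative control median, limit read from the data; inconclusive = replicates evenly split on the limit, or fluorescence at least double controls; inactive = too little inhibition in most replicates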;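 note: 0% = DMSO and -100% = 5 µM competing unlabeled TCR2 RNA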
MCL1 BIM primary: inhibitors of MCL1 binding to BIM-BH3, primary screen, biochemical, fluorescence polarization; GST-MCL1 / FITC-Bim-BH3 fluorescence polarization; inhibition, % at 10.9 µM; 320,000 tested, 0.68% active;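 active = inhibition above the mean inhibition of all tested compounds plus 3 SD, set per campaign, cut at about 40% in these data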;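 note: 0% = DMSO wells and 100% = unlabeled Bim-BH3 peptide control; higher means more loss of mP so more displacement of Bim peptide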
EBV gp42 block: Epstein-Barr virus gp42 inhibitors, primary screen, biochemical, uHTS, fluorescence polarization. 220,000 tested, 0.42% active. Fluorescence polarization binding assay, mP read-out. Glycoprotein 42 (Epstein-Barr virus (strain AG876)), Q1HVG2. AID 1085, 2008. inhibition, % (tested at 21.74 µM); in the data active = inhibition above about 50%
eLon inh: inhibitors of E. coli Lon protease, primary screen, biochemical, fluorescence polarization; 360,000 tested, 0.42% active; inhibition, % at 7.94 µM; purified E. coli Lon protease; AID 602123, 2011; P0A9M0; in the data active = inhibition above about 13%, passing the limit was not always enough;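 note: 0% = enzyme with probe and DMSO and 100% = no enzyme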
Target sequence (P0A9M0 whole entry, looked up): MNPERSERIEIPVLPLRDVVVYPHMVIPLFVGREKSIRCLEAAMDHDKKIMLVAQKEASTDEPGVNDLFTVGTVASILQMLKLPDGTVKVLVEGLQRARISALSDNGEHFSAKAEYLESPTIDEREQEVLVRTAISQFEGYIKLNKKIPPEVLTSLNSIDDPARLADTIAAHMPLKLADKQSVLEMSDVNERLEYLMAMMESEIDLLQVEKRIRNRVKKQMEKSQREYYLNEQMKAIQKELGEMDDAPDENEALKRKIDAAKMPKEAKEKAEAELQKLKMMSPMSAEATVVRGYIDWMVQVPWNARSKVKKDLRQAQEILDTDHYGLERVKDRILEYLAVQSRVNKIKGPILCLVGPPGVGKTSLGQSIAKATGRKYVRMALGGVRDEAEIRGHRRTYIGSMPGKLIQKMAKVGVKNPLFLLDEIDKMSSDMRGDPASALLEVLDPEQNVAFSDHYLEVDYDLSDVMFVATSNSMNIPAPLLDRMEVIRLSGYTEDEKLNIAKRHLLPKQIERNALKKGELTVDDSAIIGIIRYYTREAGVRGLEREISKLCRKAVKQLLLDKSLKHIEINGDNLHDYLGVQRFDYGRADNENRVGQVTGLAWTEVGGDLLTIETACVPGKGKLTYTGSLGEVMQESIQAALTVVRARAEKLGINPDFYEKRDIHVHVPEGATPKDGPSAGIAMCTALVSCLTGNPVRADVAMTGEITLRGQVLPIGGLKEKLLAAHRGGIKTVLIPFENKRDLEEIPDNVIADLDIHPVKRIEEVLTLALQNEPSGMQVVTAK
GLD-1 TGE inh: GLD-1/TGE RNA complex disruptors, primary screen, biochemical, fluorescence polarization; Female germline-specific tumor suppressor gld-1 (Caenorhabditis elegans), Q17339; purified GLD-1 + fluorescein TGE RNA; inhibition, % at 5.96 µM; 320,000 tested, 0.44% active;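 active = percent inhibition above a per-plate cutoff, the plate mean of test compounds plus 3 SD, cut at about 30% in these data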;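 note: 0% = DMSO wells with GLD-1 and probe and 100% = wells lacking GLD-1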
An asterisk follows results filed as active; ? = inconclusive; . = no result shown. This is a sample that favours compounds with a hit; in the whole collection about 1.5% have one here.

SMILES	BCLXL inh	MEX-5 binding	MCL1 BIM primary	EBV gp42 block	eLon inh	GLD-1 TGE inh
CCCNC(=O)C1(C)CCCN(Cc2ccc(C(=O)OCC)o2)C1 (stereo not drawn)	.	.	.	.	0	.
CCOC(=O)N1CC=C2C(C#N)=C(N)C(C#N)(C#N)[C@H](c3ccc(OC(C)C)c(OCC)c3)[C@H]2C1	7	-6	-7	3	-25	1
Cc1nn(C)c(C)c1S(=O)(=O)N(CC(=O)Nc1ccc2c(c1)OCO2)c1ccc(C(C)C)cc1	6	.	5	-20	16*	2
COc1ccc(NC(=O)CSc2nnc(-c3ccco3)c(-c3ccco3)n2)cc1OC	11	1	8	.	2	-1
CC(C)(C)CC(C)(C)NC(=O)/C=C/C(=O)O	-5	-1	-2	-5	-3	0
O=C1C2CC=C(Cl)CC2C(=O)N1CC1Cc2ccccc2CO1 (stereo not drawn)	26	-26*	21	44	10	25
O=C(c1cnsn1)N1CCCC(Nc2ccc(F)c(F)c2)C1 (stereo not drawn)	-1	1	6	.	-2	4
NS(=O)(=O)c1ccc(Nc2nc(-c3ccc(O)cc3O)cs2)cc1	11	-45*	6	0	3	-1
COc1ccc2nc3ccccc3nc2c1NC(=O)c1ccccc1Cl	4	-35*	0	-11	-10	6
Cc1cccc(NC(=O)CCS(=O)(=O)c2ccc3c(c2)NC(=O)CS3)n1	31*	1	35	.	11	23
O=C(C1CC(=O)N(c2ccccc2F)C1)N1CCOCC1 (stereo not drawn)	.	.	.	.	-12	7
O=C1SC(SCc2ccccc2)=N/C1=C\c1ccc(C(=O)O)cc1	4	-58*	3	-16	-1	0
COc1cccc(CN(CC(=O)NC2CCCCC2)C(=O)c2csnn2)c1	-10	-1	-10	.	8	-5
O=C(Cc1ccc([N+](=O)[O-])cc1)N1N=C(c2ccncc2)CC1(O)C(F)(F)F (stereo not drawn)	2	1	7	-3	-7	0
Nc1ccc2nc(CN3CCOCC3)[nH]c2c1	9	-64*	9	-16	-1	6
O=C(/C=C/c1ccc(N2CCC(c3ccccc3)=N2)cc1)c1ccccc1	34*	5	-50	53*	.	-84
CC(C)c1cc[n+](-c2nc([O-])sc2C=O)cc1	42*	-22	45*	30	-15	12
CC(OC(=O)CCN=C1NS(=O)(=O)c2ccccc21)C(=O)Nc1ccc(F)c(F)c1F (stereo not drawn)	-18	-2	-16	.	-9	4
CCc1ccccc1NC(=S)N(CCOC)C(C)c1ccco1 (stereo not drawn)	2	0	4	-10	-5	-1
O=C(Oc1cccc([N+](=O)[O-])c1)c1ccc2c(=O)n3c(nc2c1)CCC3	-3	.	-6	.	-2	3
COC(=O)c1ccc(C2=NOC(C)(c3nnc(Cc4ccccc4)o3)C2)cc1 (stereo not drawn)	0	2	-5	.	3	12
CN(Cc1ccc(OC(F)F)cc1)C(=O)c1ccc2nccnc2c1	8	-3	7	6	-1	9
C=CCn1c(=O)/c(=C\c2ccsc2)s/c1=C(/C#N)C(=O)NCCN1CCOCC1	0	-46*	-8	-18	-6	-1
COc1cc2sc3cc(NCC[C@@H]4CCCN4C)ccc3c(=O)c2cc1OC	.	.	.	.	-1	-3
Cc1cc(N(C)C)nc(Nc2ccccc2)n1	5	.	10	.	11	3
SMILES	BCLXL inh	MEX-5 binding	MCL1 BIM primary	EBV gp42 block	eLon inh	GLD-1 TGE inh
CS(=O)(=O)N1N=C(c2ccccc2)CC1c1ccc2c(c1)OCO2 (stereo not drawn)	4	4	5	91*	-80	-5
CC1(C)N([O-])c2cc([N+](=O)[O-])ccc2[N+]1=O	35*	.	45*	-16	.	8
CCCCNC(=O)CN1CCC2(O)CCCCC2C1c1ccccc1OC (stereo not drawn)	15	0	14	-2	-4	79*
CC(=O)NC12CC3CC(C1)CC(C(=O)Oc1ccc(N(C)S(=O)(=O)c4cc(C)ccc4C)cc1)(C3)C2	0	-2	-9	.	-9	3
COc1ccc(C(C)=O)c(OC(=O)c2ccco2)c1	3	-2	3	13	2	2
Cc1ccc(NC(=O)CN2C(=O)S/C(=C/c3ccc(O)c([N+](=O)[O-])c3)C2=O)cc1C	.	.	.	65*	0	.
CSc1nc(SCC(=O)O)c2sc3nc(-c4ccccc4)c4c(c3c2n1)CCC4	.	-4	.	53*	-2	.
CC1(C(=O)NS(=O)(=O)c2cccc(C#N)c2)CCN1C(=O)Cc1ccccc1 (stereo not drawn)	.	.	.	.	-3	.
COc1cc(/C=C2\C(=O)NN(c3ccccc3)C2=O)cc([N+](=O)[O-])c1O	17	-30*	25	-16	7	2
O=C(OCCN1C(=O)c2cccc3c(N4CCOCC4)ccc(c23)C1=O)c1ccccc1Cl	25	?	-9	146*	-192	19
OCC[n+]1ccc(/C=C/c2c[nH]c3ccccc23)cc1	7	?	-67	-131	-255	50*
O=C(N/C(=C\c1ccco1)C(=O)N1CCOCC1)c1ccco1	33*	-2	26	-11	6	18
Cc1cc(NC(=O)C(=O)NCc2cccc(Cl)c2)no1	2	-1	-1	-2	9	6
COc1ccc(CNC(=O)c2ccc[nH]2)cc1Cl	0	0	3	1	1	-1
OC(c1ccccc1)c1ncc(-c2cccc(C(F)(F)F)c2)[nH]1 (stereo not drawn)	.	.	.	.	-2	.
Cc1ccc(/C=C/C(=O)Nc2cc(=O)n(C)c(=O)n2C)o1	33*	-15	37	-5	-6	27
CCCOC1CCCN(Cc2nc(-c3ccc(C(=O)OC)cc3)no2)C1 (stereo not drawn)	2	0	-1	1	-1	2
CSc1ccc(C2Nc3cccc4cccc(c34)N2)cc1	9	-3	9	.	0	9
Cc1ccccc1C(C)(O)c1cnc(C)n1Cc1ccccc1 (stereo not drawn)	.	.	.	.	-3	.
CN(C(=O)c1cccc(NC(=O)Cc2cccc([N+](=O)[O-])c2)c1)C1CCCC1	.	.	.	.	-6	3
O=C(Nc1ccccc1C(=O)N1CCCCCC1)c1ccc(F)cc1	-1	2	-5	.	0	4
CN(C)c1ccc(/C=N/NC(=O)c2ccc(NC(=O)c3ccccc3)cc2)cc1	32*	-1	33	-4	-1	17
Cc1ccc(-c2cn3nc(-c4ccccc4)c(-c4ccccc4)nc3n2)cc1	15	?	-2	126*	-61	34*
